# Results from the supplement of paper PMC4709259.
# Structures can show the parent of a compound that is named as a salt. ± gives the standard deviation.
# Test system: Jurkat
# Assay: cell count relative to DMSO control (fraction of control); higher = more cells (less growth inhibition)
# Conditions: 48 h
row,Compound,cell count
1,COc1c(N2CCNC(C)C2)c(F)cc2c(=O)c(C(=O)O)cn(C3CC3)c12 (stereo not given) [Gatifloxacin] (concentration: 25 µM),0.661 ± 0.17
2,COc1ccc(OC)c(C(O)CNC(=O)CN)c1 (stereo not given) [Midodrine·HCl] (concentration: 25 µM),0.55 ± 0.15
3,CCOC(=O)O[C@]1(C(=O)OCCl)CC[C@H]2[C@@H]3CCC4=CC(=O)C=C[C@]4(C)[C@H]3[C@@H](O)C[C@@]21C [Loteprednol Etabonate] (concentration: 25 µM),1.08 ± 0.067
4,Nc1nc(Cl)nc2c1ncn2[C@@H]1O[C@H](CO)[C@@H](O)[C@@H]1F [Clofarabine] (concentration: 25 nM),0.26 ± 0.073
5,C[C@H](Cn1cnc2c(N)ncnc21)OCP(=O)(O)O [Tenofovir] (concentration: 2.5 µM),0.894 ± 0.016
6,CNCCCC1c2ccccc2C=Cc2ccccc21 [Protriptyline·HCl] (concentration: 25 µM),0.821 ± 0.056
7,CN(C)CCOC(c1ccc(Cl)cc1)c1ccccn1 (stereo not given) [Carbinoxamine Maleate] (concentration: 25 µM),0.735 ± 0.064
8,NS(=O)(=O)c1cc(C(=O)O)c(NCc2ccco2)cc1Cl [Furosemide] (concentration: 25 µM),0.249 ± 0.11
9,CCCCc1ncc(/C=C(\Cc2cccs2)C(=O)O)n1Cc1ccc(C(=O)O)cc1 [Eprosartan Mesylate] (concentration: 25 µM),0.864 ± 0.071
10,C[C@]12CC[C@@H]3c4ccc(O)cc4C[C@@H](CCCCCCCCC[S+]([O-])CCCC(F)(F)C(F)(F)F)[C@H]3[C@@H]1CC[C@@H]2O (stereo not given in full) [Fulvestrant] (concentration: 25 µM),0.862 ± 0.061
11,Cc1cccc(Nc2ccccc2C(=O)O)c1C [Mefenamic Acid] (concentration: 25 µM),0.655 ± 0.14
12,CCOC(=O)[C@H](CCc1ccccc1)N[C@@H](C)C(=O)N1[C@H](C(=O)O)C[C@@H]2CCC[C@@H]21 [Ramipril] (concentration: 25 µM),0.965 ± 0.031
13,C=C(c1ccc(C(=O)O)cc1)c1cc2c(cc1C)C(C)(C)CCC2(C)C [Bexarotene] (concentration: 2.5 µM),0.955 ± 0.09
14,Nc1nc2c(ncn2COCCO)c(=O)[nH]1 [Acyclovir (Acycloguanosine) Zovirax] (concentration: 25 µM),0.842 ± 0.022
15,CCCCC(C)(O)C/C=C/[C@H]1[C@H](O)CC(=O)[C@@H]1CCCCCCC(=O)OC (mixture of isomers) [Misoprostol] (concentration: 25 µM),0.702 ± 0.08
